Assay results as given in PubChem BioAssay AID1159580 (chemical genetic matrix, 2015).
“And” between values parts separate entries of the source, which are not always exact repeats. Equal entries are not always repeated. Among all 5,500 compounds or so, about 2,000 (36%) were called active. Not shown: some 18% with an inconclusive outcome. No stated cut-off is given here; in the data, active means normalized growth mostly below about 0.91 (no sharp cut-off); inconclusive means no clear call, values can overlap the other calls; inactive means mostly above about 0.92. Some of the results follow.

Experiment: chemical genetic growth profiling, strain panel (AID 1159580);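 further: tested at 20 µM; growth read once vehicle control cultures reached saturation at 30 °C; 1 = growth at the plate median or of vehicle wells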
Settings: S. cerevisiae deletion strains, growth OD

Measured: normalized growth

COc1ccc2c(C)cc(=O)oc2c1
inactive: locus YAL013W, strain DEP1, stronger effect = lower value 1.02 | locus YAL021C, strain ccr4, stronger effect = lower value 0.979 | locus YAL026C, strain drs2, stronger effect = lower value 0.989 | locus YAL030W, strain snc1, stronger effect = lower value 1.02 | locus YBL061C, strain skt5, stronger effect = lower value 0.993 | locus YBR009C, strain hhf1, stronger effect = lower value 1.01 | locus YBR021W, strain FUR4, stronger effect = lower value 0.976 | locus YBR023C, strain chs3, stronger effect = lower value 0.989 | locus YBR171W, strain sec66, stronger effect = lower value 0.985 | locus YBR229C, strain ROT2, stronger effect = lower value 1.01 | locus YBR231C, strain swc5, stronger effect = lower value 0.987 | locus YBR279W, strain paf1, stronger effect = lower value 0.995 | locus YCL011C, strain gbp2, stronger effect = lower value 0.999 | locus YCL016C, strain dcc1, stronger effect = lower value 0.997 | locus YCL029C, strain bik1, stronger effect = lower value 1.03 | locus YCL061C, strain MRC1, stronger effect = lower value 0.995 | locus YCL069W, strain vba3, stronger effect = lower value 0.964 | locus YCR088W, strain abp1, stronger effect = lower value 0.979 | locus YDL005C, strain med2, stronger effect = lower value 0.974 | locus YDL035C, strain GPR1, stronger effect = lower value 1.02 | locus YDL040C, strain nat1, stronger effect = lower value 0.99 | locus YDL074C, strain BRE1, stronger effect = lower value 0.995 | locus YDL101C, strain DUN1, stronger effect = lower value 1.02 | locus YDL134C, strain PPH21, stronger effect = lower value 0.992 | locus YDL185W, strain tfp1, stronger effect = lower value 1.04 | locus YDL192W, strain arf1, stronger effect = lower value 1.02 | locus YDR001C, strain nth1, stronger effect = lower value 0.981 | locus YDR069C, strain doa4, stronger effect = lower value 1 | locus YDR101C, strain arx1, stronger effect = lower value 1.01 | locus YDR137W, strain rgp1, stronger effect = lower value 0.979 | locus YDR159W, strain sac3, stronger effect = lower value 0.995 | locus YDR162C, strain NBP2, stronger effect = lower value 1.03 | locus YDR195W, strain ref2 1.04 | locus YDR297W, strain sur2, stronger effect = lower value 1.01 | locus YDR318W, strain mcm21, stronger effect = lower value 1.02 | locus YDR334W, strain swr1, stronger effect = lower value 0.956 | locus YDR335W, strain msn5, stronger effect = lower value 0.981 | locus YDR388W, stronger effect = lower value 1.01 | locus YDR392W, strain spt3, stronger effect = lower value 0.978 | locus YDR502C, strain sam2, stronger effect = lower value 1.03 | locus YEL003W, strain gim4, stronger effect = lower value 0.982 | locus YEL037C, strain rad23, stronger effect = lower value 0.973 | locus YEL061C, strain CIN8 (second series), stronger effect = lower value 0.975 | locus YER015W, strain faa2, stronger effect = lower value 1 | locus YER016W, strain bim1, stronger effect = lower value 0.998 | locus YER110C, stronger effect = lower value 1.02 | locus YER111C, strain swi4, stronger effect = lower value 0.992 | locus YER155C, strain BEM2 (second series), stronger effect = lower value 0.976 | locus YER155C, strain BEM2, stronger effect = lower value 1.01 | locus YER167W, strain BCK2, stronger effect = lower value 1 | locus YFR010W, strain ubp6, stronger effect = lower value 0.966 | locus YGL078C, strain dbp3, stronger effect = lower value 1.03 | locus YGL086W, strain mad1, stronger effect = lower value 1 | locus YGL167C, strain pmr1, stronger effect = lower value 0.983 | locus YGL173C, strain kem1, stronger effect = lower value 0.983 | locus YGL227W, strain vid30, stronger effect = lower value 0.993 | locus YGL240W, strain doc1, stronger effect = lower value 0.99 | locus YGL248W, strain PDE1, stronger effect = lower value 1.02 | locus YGL253W, strain hxk2, stronger effect = lower value 0.994 | locus YGR078C, strain PAC10, stronger effect = lower value 1.01 | locus YGR135W, strain pre9, stronger effect = lower value 1.01 | locus YGR252W, strain gcn5, stronger effect = lower value 0.981 | locus YHR013C, strain ard1, stronger effect = lower value 0.956 | locus YHR027C, strain rpn1, stronger effect = lower value 1 | locus YHR030C, strain SLT2, stronger effect = lower value 1 and 0.963 | locus YHR079C, strain IRE1 (second series), stronger effect = lower value 1.02 | locus YHR079C, strain IRE1, stronger effect = lower value 0.98 | locus YHR094C, strain hxt1, stronger effect = lower value 1.03 | locus YHR129C, strain ARP1, stronger effect = lower value 1.01 | locus YHR142W, strain chs7, stronger effect = lower value 0.97 | locus YHR200W, strain rpn10, stronger effect = lower value 1.01 | locus YIL066C, strain RNR3, stronger effect = lower value 1.01 | locus YIL073C, strain SPO22, stronger effect = lower value 1.06 | locus YIL125W, strain kgd1, stronger effect = lower value 1.04 | locus YIR030C, strain dcg1, stronger effect = lower value 1.03 | locus YJL092W, strain hpr5, stronger effect = lower value 0.999 | locus YJL095W, strain BCK1 (second series), stronger effect = lower value 0.99 | locus YJL095W, strain BCK1, stronger effect = lower value 1.02 and 0.987 | locus YJL115W, strain asf1, stronger effect = lower value 0.976 | locus YJL129C, strain trk1, stronger effect = lower value 1.01 | locus YJL134W, strain LCB3, stronger effect = lower value 1 | locus YJL154C, strain vps35, stronger effect = lower value 0.97 | locus YJL164C, strain tpk1, stronger effect = lower value 0.983 | locus YJL166W, strain qcr8, stronger effect = lower value 0.968 | locus YJL168C, strain set2, stronger effect = lower value 1.03
